JMJD2A Tudor inh – qHTS Assay for Inhibitors of JMJD2A-Tudor Domain. AID 504339, 2011. Potency, µM (doses to about 114 µM), hits mostly inhibitors. 4.4% of 390,000 active. AlphaScreen JMJD2A-Tudor / H3K4me3 peptide binding; also: nearly all actives have a fitted effect of over 50% in size
BAZ2B block – qHTS Assay for Inhibitors of BAZ2B; Bromodomain adjacent to zinc finger domain protein 2B (Homo sapiens), Q9UIF8; AlphaScreen BAZ2B-H3K14Ac peptide displacement; Potency, µM (top dose mostly 114 µM), actives largely listed as inhibitors; 4.4% of 360,000 active; AID 504333, 2011; also: nearly all actives have a fitted effect of over 60% in size
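BAZ2B (50 nM) with biotin-H3(5-23)K14Ac peptide (50 nM) in PBS pH 7.4, 0.01% Tween-20, preformed 30 min, then compound 30 min at room temperature; top concentration 110uM. AlphaScreen streptavidin donor/nickel chelate acceptor beads (10 ug/mL final), 20 min dark, signal read.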
G9a inh – qHTS Assay for Inhibitors of Histone Lysine Methyltransferase G9a. Potency, µM (top dose mostly 102 µM), usual class: inhibitors. 8.8% of 350,000 active. Histone-lysine N-methyltransferase EHMT2 (Homo sapiens), Q96KQ7. G9a H3K9 monomethylation, AlphaScreen, 2 h; also: nearly all actives have a fitted effect of over 75% in size
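Step 1: enzyme (final 20 nM) with compound, 15 min RT. Step 2: substrate peptide 500 nM and SAM 20 uM, 2 h RT. Step 3: anti-H3K9me1 antibody and AlphaScreen beads, 10 min, then plate read.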
GLS inhibitor – qHTS for Inhibitors of Glutaminase (GLS); GLS enzymatic activity, qHTS titration; AID 624170, 2012; Potency, µM (top dose mostly 45.5 µM), hits mostly inhibitors; Glutaminase kidney isoform, mitochondrial (Homo sapiens), O94925; 0.21% of 410,000 active
Target sequence (O94925 whole entry, looked up, canonical isoform): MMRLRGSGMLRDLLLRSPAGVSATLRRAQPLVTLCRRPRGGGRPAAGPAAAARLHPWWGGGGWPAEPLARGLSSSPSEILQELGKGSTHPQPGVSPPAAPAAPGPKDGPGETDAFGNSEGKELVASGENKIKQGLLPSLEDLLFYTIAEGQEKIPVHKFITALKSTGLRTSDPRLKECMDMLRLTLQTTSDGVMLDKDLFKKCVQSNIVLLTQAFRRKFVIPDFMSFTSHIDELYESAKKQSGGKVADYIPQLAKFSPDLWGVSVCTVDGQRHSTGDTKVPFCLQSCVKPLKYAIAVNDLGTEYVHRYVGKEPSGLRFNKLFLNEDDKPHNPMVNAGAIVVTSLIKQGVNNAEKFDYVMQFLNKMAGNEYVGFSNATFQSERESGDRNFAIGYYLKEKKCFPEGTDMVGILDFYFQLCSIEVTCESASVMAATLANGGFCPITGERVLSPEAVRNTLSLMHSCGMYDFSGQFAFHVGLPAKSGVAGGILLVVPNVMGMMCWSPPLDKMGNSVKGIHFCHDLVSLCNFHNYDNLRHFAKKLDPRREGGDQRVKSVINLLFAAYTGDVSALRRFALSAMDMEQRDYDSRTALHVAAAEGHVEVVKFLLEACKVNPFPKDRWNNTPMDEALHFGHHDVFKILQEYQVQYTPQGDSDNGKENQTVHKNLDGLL
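Assay buffer: 45 mM KH2PO4 pH 8.2, 0.02% Tween-20. hKGA acts on L-glutamine (1 mM solution added); product glutamate is reported by an oxidase/peroxidase Amplex Red coupling, with fluorescence taken at baseline and 30 min.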
HP1b binding inh – HTS for Inhibitors of HP1-beta Chromodomain Interactions with Methylated Histone Tails; Chromobox protein homolog 1 (Homo sapiens), P83916; AlphaScreen HP1-beta / biotin-H3K9me3 peptide binding; Potency, µM (highest dose often 114 µM), actives largely listed as inhibitors; 0.56% of 390,000 active; also: nearly all actives have a fitted effect of over 70% in size
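Compound inhibition of the preformed complex between 50 nM HP1-beta and 50 nM biotinylated H3K9me3 peptide was read by AlphaScreen. Buffer was PBS pH 7.4 with 0.01% Tween-20. Incubations ran 30 min at room temperature, with 10 ug/mL donor/acceptor beads.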
Each line names hits and unclear results; the compound was inactive in the other large screens. Compounds with a hit are over-represented: about 10% of the library has one in this group of screens. Calls follow the shape of the dose curve; as a rule, active = well fitted curve in the direction sought with a large enough effect; inconclusive = small, poorly fitted or top-dose-only effect, or another doubt; inactive = no such curve, though single readings can be large; an effect the other way counts as inactive or inconclusive.

CCSc1nnc(CNC(=O)C23CC4CC(CC(C4)C2)C3)n1Cc1ccccc1	JMJD2A Tudor inh inconclusive, G9a inh 32µM
COc1ccc(C(C)(C)C)cc1NC(=O)CNc1cccc2ccccc12	JMJD2A Tudor inh 45µM, BAZ2B block inconclusive, G9a inh inconclusive, HP1b binding inh inconclusive
O=C(c1cc([N+](=O)[O-])ccc1Cl)N1CCN(c2ccc(F)cc2)CC1	G9a inh 45µM
COc1ccc(-c2ccc(=O)n(Cc3ccccc3)n2)cc1	none (no result: G9a inh)
OC(c1ccc(F)cc1)c1nc(-c2cccc(F)c2)cs1 (centres undefined)	none (no result: JMJD2A Tudor inh, BAZ2B block, G9a inh, HP1b binding inh)
COC(=O)C(NNc1ccccc1)(NC(=O)c1ccc(F)cc1)C(F)(F)F (centres undefined)	G9a inh 35µM
CC(C)(C)c1ccc(Oc2ccc(NC(=O)c3ccccc3C(=O)O)cn2)cc1	G9a inh 56.2µM
CCCCn1c(N)c(N(CC(C)C)C(=O)C2CC(=O)N(Cc3ccccc3)C2)c(=O)[nH]c1=O (centres undefined)	G9a inh 14µM
CSc1ccc(Cn2c(C)c(C(=O)NCc3cccs3)sc2=O)cc1	none (no result: JMJD2A Tudor inh, BAZ2B block, G9a inh, HP1b binding inh)
CCOC(=O)c1nnn(-c2nc(N3CCCC3)nc(N3CCCC3)n2)c1-c1ccccc1	JMJD2A Tudor inh 79.4µM
CC(C)(C)c1nnc(NC(=O)c2ccc3c(c2)OCO3)s1	JMJD2A Tudor inh 89.1µM, G9a inh 3.55µM, HP1b binding inh inconclusive
Cc1ccc(C(=O)N/N=C/c2cc(Br)ccc2O)cn1	JMJD2A Tudor inh 56µM, BAZ2B block 7.9µM
[O-]/[N+](=C\c1ccc(OC(F)F)cc1)c1ccccc1	G9a inh 50µM
Cc1nn(C(C)C(=O)NCCCN2CCCCC2C)c(=O)c2c1sc1ccccc12 (centres undefined)	none
CCOc1ccc(-n2c(SCc3ccc([N+](=O)[O-])cc3)nnc2-c2ccc(OC)cc2)cc1	JMJD2A Tudor inh inconclusive, BAZ2B block inconclusive, G9a inh 8.91µM, HP1b binding inh inconclusive
CC(C)(C)C(=O)OCOP(=O)(OCOC(=O)C(C)(C)C)C(C)(Oc1ccc(O)cc1)P(=O)(OCOC(=O)C(C)(C)C)OCOC(=O)C(C)(C)C	G9a inh 3.55µM (no result: JMJD2A Tudor inh, BAZ2B block, GLS inhibitor, HP1b binding inh)
CCOc1ccc(C(=S)NC2CCCCC2)cc1OCC	JMJD2A Tudor inh 79.4µM, BAZ2B block inconclusive, G9a inh 7.94µM, HP1b binding inh inconclusive
COc1ccc(NC(=O)c2cc(-c3ccccc3Cl)no2)cc1	none
COC(=O)c1ccc(Oc2cc(C)nc(SC)n2)cc1	JMJD2A Tudor inh 28.2µM, GLS inhibitor inconclusive, HP1b binding inh inconclusive
O=C(Nc1ccccc1)Nc1cccc2ccccc12	none (no result: G9a inh)
Cc1cccc(NC(=S)NCCc2ccccc2)n1	none
O=C(c1cc([N+](=O)[O-])ccc1Cl)N1CCN(c2ccc([N+](=O)[O-])cc2)CC1	G9a inh inconclusive
CCOc1ccc(NC(=O)CN(C)C(=O)c2ccc(N3CCCCC3)c([N+](=O)[O-])c2)cc1OCC	JMJD2A Tudor inh inconclusive, BAZ2B block inconclusive, G9a inh 50µM
CCOc1ccc(/C=N/NC(=O)C2(O)c3ccccc3-c3ccccc32)cc1	JMJD2A Tudor inh 89µM
Cc1cc(-c2nc(C)c(C(=O)NNS(=O)(=O)c3ccccc3)s2)no1	none
COc1ccc(C)c2sc(N(Cc3cccnc3)C(=O)C3CCCCC3)nc12	none
CCOc1ccc(S(=O)(=O)/N=C(\N)c2ccccc2)cc1	G9a inh 35.5µM
Cc1cc(/C=N/NC(N)=S)c(C)n1-c1ccc(Cl)c(Cl)c1	JMJD2A Tudor inh inconclusive, G9a inh inconclusive
CCC(=O)OCC(=O)[C@@]1(OC(=O)CC)[C@H](C)C[C@@H]2[C@H]3CCC4=CC(=O)C=C[C@]4(C)[C@]3(Cl)[C@@H](O)C[C@@]21C	none (no result: JMJD2A Tudor inh, BAZ2B block, GLS inhibitor, HP1b binding inh)
Cc1nc(-c2ccc(NC(=O)/C=C\C(=O)O)cc2)cs1	JMJD2A Tudor inh inconclusive, G9a inh 35.5µM
O=C(Nc1ccc(S(=O)(=O)Nc2cnc3ccccc3n2)cc1)c1cc(F)c(F)cc1Cl	JMJD2A Tudor inh 79.4µM
CC1CCN(C(=O)c2[nH]cnc2C(=O)NCC(=O)OCc2ccccc2)CC1	G9a inh inconclusive

From PubChem BioAssay
